The values that follow come from ChEMBL document CHEMBL3988442, “University of Dundee, Small-Polar-MMV Screening Library” (2021).

This assay deals with Plasmodium falciparum. Briefly: Plasmodium falciparum sporozoite viability assay. The assay is classed as functional, organism-based. Further details: scale not given: in the data most compounds retested in dose-response had high values.

Several values for one entry are separate records, joined by “and”; a condition that tells them apart may be missing. Equal values may be shown once. Hit rate of the full screen: of about 34,000 compounds, about 290 (0.85%) showed an effect of 50% or more. For the sample, strong results were picked, then their nearest neighbours and some compounds at random.

With `Cc1ccc(S(=O)(=O)NC(=O)c2c(C)noc2C(C)C)cc1C`, the “Percent Effect” value was determined as -15.45%.
Same read-out and setting: the figure for `COCC(=O)N1CC[C@@H]2O[C@H](COCc3ccncc3)CC[C@@H]21.O=C(O)C(F)(F)F` is -3.886%; for `Cc1ccnn1-c1ccc(C(=O)N2CCCC(n3ccnc3)C2)cc1` (configuration not stated) it is 2.837%.
On the same count and under the same terms, the figure for `COCCc1noc(CN2CCCC2Cn2nc(C)nc2C)n1` (configuration not stated) is 16.37%.
Regarding `Cc1nnc2n1CCN(C(=O)c1cc(C)n(-c3ccccc3)c1C)C2`, for the setting “10 mM as filed; unlikely as a test dose”, the “Percent Effect” value is 80.6% and 90.57% and 75.3%.
For `c1cnc(-c2nc(CN3CCCN(Cc4cccs4)CC3)cs2)nc1`, the “Percent Effect” value (10 mM as filed; unlikely as a test dose) is -6.924% and 13.02% and 13.14%.
On the same count and under the same terms, to `O=C(c1ccc(C2CCCO2)s1)N1CCN(c2ccccc2F)CC1` (configuration not stated) belongs 80.46% and 89.28% and 82.47%.
For the compound `O=C1NCCN2CCN(C(=O)NCCc3ccccc3)CC12` (configuration not stated), the “Percent Effect” value (10 mM as filed; unlikely as a test dose) is 64.04% and 69.93%.
Same read-out and setting: the figure for `CC(C)(C)n1ncc2c1CCCC2NCc1ccc2ncccc2c1` (configuration not stated) is 67.83% and 75.52%.
Take `CC(C)c1ncc2c(n1)CN(Cc1nc(-c3cccs3)no1)CC2`: the “Percent Effect” value (10 mM as filed; unlikely as a test dose) was 13.28% and 7.226% and -0.3719%.
The same measure, in the same setting: the figure for `CC(=O)N[C@H]1CCO[C@@H](c2cccc(NC(=O)C(C)(C)C)c2)C1` is 12.38% and 11.09% and 3.549%.
`COc1ccccc1OCCNC(=O)CN1CCc2cncnc2C1`: the “Percent Effect” value is reported as -7.271%.
On the same count and under the same terms, the figure for `CCOc1ccc(-c2cc(=O)n3c(n2)CCCCC3)cc1` is -4.121%.
Regarding `c1csc(-c2nc(CN3CCOC(Cn4cncn4)C3)co2)c1` (configuration not stated), the “Percent Effect” value is given as 15.52%.
As to `CC(C)(C)n1ncc2c1CCCC2NCc1cccc2c1OCO2` (configuration not stated), for the setting “10 mM as filed; unlikely as a test dose”, the “Percent Effect” value was 74.58% and 37.95% and 70.91%.
The same measure, in the same setting: to `Cc1ccc(-c2ccc(C3CNCCO3)nc2)cc1.Cl` (configuration not stated) belongs 90.92% and 91.35% and 89.87%; to `O=C(c1[nH]nc(C2CC2)c1Cl)N1CCN(C2CC2)CC1`, -13.62% and -21.71%.
Turning to `OC[C@@H]1CCCN1c1ccc(-c2nc(CCc3ccccc3)no2)cn1`, the “Percent Effect” value amounted to -12.02%.
As to `CCc1ccc(CN2CCCCC2c2n[nH]cc2-c2cc(C)no2)cc1.Cl` (configuration not stated), where the note is “10 mM as filed; unlikely as a test dose”, the “Percent Effect” value was 63.83% and 48.62% and 58.14%.
As for `COCc1cncc2c1CCN(C(=O)c1ccc(C#N)cc1)C2.O=C(O)C(F)(F)F`, the “Percent Effect” value was determined as 7.706%.
As to `CCc1ccc(C(=O)O)cc1S(=O)(=O)Nc1ccc(F)c(C#N)c1`, the “Percent Effect” value was 9.76%.
On the same count and under the same terms, the figure for `Cn1cc(C(=O)N2C[C@@H]3CN(S(C)(=O)=O)CCO[C@@H]3C2)cn1` is -2.6%; for `CC(=O)N1CC[C@H]2OCC[C@@]2(C(=O)NCCc2ccccn2)C1.O=C(O)C(F)(F)F` it is -10.77%; for `CS(=O)(=O)NC1CCCN(C(=O)NCc2ccoc2)C1` (configuration not stated) it is 4.932%.
On to `CCn1c(C)nc2cc(NC(=O)CC3CCCCO3)ccc21` (configuration not stated), for which the “Percent Effect” value (10 mM as filed; unlikely as a test dose) was 43.93% and 40.46% and 65.03%.
Regarding `COCCOc1ncccc1NCc1nc2ccccc2n1C`, the “Percent Effect” value (10 mM as filed; unlikely as a test dose) is 12.39% and -0.3581% and 11.74%.
With `CC(=O)N1CCC1c1nc(-c2ccc(C)s2)no1` (configuration not stated), the “Percent Effect” value is listed as -4.556%.
As to `Cc1cccc(NC(=O)c2[nH]nc(C(C)C)c2Br)n1`, the “Percent Effect” value (10 mM as filed; unlikely as a test dose) is 102.6% and 98.53% and 104.2%.
As for `CCn1cc(NC(=O)Nc2ccc3c(c2)OCCO3)cn1`, the “Percent Effect” value (10 mM as filed; unlikely as a test dose) is 64.15% and 57.73% and 68.6%.
With `CCc1nc(CN2CCN(CC(O)c3ccccc3)CC2)no1` (configuration not stated), the “Percent Effect” value (10 mM as filed; unlikely as a test dose) was 4.576% and 5.713% and -3.353%.
The same measure, in the same setting: the figure for `COCCCN1Cc2cccc(NC(=O)c3cc(F)cc(F)c3)c2C1` is -15.93% and -21.99% and -27.51%.
As to `O=C(COc1coc(CN2CCOCC2)cc1=O)c1ccc(Cl)cc1`, the “Percent Effect” value is recorded as -1.015%.
Still for that read-out and setting: to `COCCN1CCN(C(C)C(=O)Nc2ccnn2C(C)C)CC1` (configuration not stated) belongs -4.51%.
Same read-out and setting: the figure for `Cc1csc(CNC(=O)N2CCN(Cc3cc(C)on3)CC2)n1` is 3.68%.
For the compound `CN(C)C(=O)CN1CCC2(CC1)CC(=O)c1ccc3ccccc3c1O2`, the “Percent Effect” value (10 mM as filed; unlikely as a test dose) was 28.41% and 58.1% and 56.14%.
For the compound `O=C(c1cccnn1)N1C[C@@H]2CC[C@H](Oc3cccc(F)c3)[C@@H]2C1`, the “Percent Effect” value worked out at -11.48%.
Still for that read-out and setting: the figure for `O=C(CC1CC1)N1CCc2ncc(Cn3cncn3)n2CC1.O=C(O)C(F)(F)F` is 2.491%.
In the case of `CC(=O)Nc1nc(C(=O)NCc2ccc(N3CCOC(C)C3)nc2)cs1` (configuration not stated), the “Percent Effect” value was found to be 13.32%.
On the same count and under the same terms, the figure for `CC(NC(=O)NCCCn1cncn1)c1ccc2c(c1)CC(=O)N2` (configuration not stated) is 3.485%.
Turning to `CCNC(=O)c1cc(OC)c2cc(F)cc(C)c2n1`, the “Percent Effect” value is listed as 1.557%.
Still for that read-out and setting: the figure for `COc1cccc(-c2ccnc(C3CCNCC3)c2)c1` is 4.65%.
Take `Cc1cn2c(n1)CCC(NC(=O)c1[nH]ncc1Br)C2` (configuration not stated): the “Percent Effect” value is -6.244%.
Regarding `Cc1cccc(C(=O)Nc2ccc(OC3CCN(C)CC3)cc2)c1`, under “10 mM as filed; unlikely as a test dose”, the “Percent Effect” value is 84.14% and 90.45% and 76.34%.
Take `Cc1nn(C)cc1-c1cc(C(=O)NCC(C)(C)c2cccc(F)c2)n[nH]1`: the “Percent Effect” value is recorded as -0.9712%.
On the same count and under the same terms, to `O=C(O)C(F)(F)F.O=C(O)C(F)(F)F.c1cncc(C2COC3(CCN(Cc4cccs4)CC3)C2)c1` (configuration not stated) belongs -1.667%; to `Cc1ccc(C(O)CN2CCN(Cc3nccn3C)CC2)cc1C` (configuration not stated), 1.122%.
In the case of `O=C(O)C(F)(F)F.O=C([C@H]1C[C@H]2OCC[C@H]2N(CCc2ccccc2)C1)N1CCCCO1`, the “Percent Effect” value was -6.171%.
With `CN(C)C(=O)CS(=O)(=O)Cc1cc(Cl)c2c(c1)OCCO2`, the “Percent Effect” value was 4.247%.
The same measure, in the same setting: the figure for `O=S(=O)(C1CC1)N1CCC2(COCc3cnc(-c4cccnc4)nc32)C1` (configuration not stated) is 9.968%.
In the case of `CC(C)c1n[nH]c(C(=O)Nc2ccccn2)c1Br`, the “Percent Effect” value (10 mM as filed; unlikely as a test dose) was 107.3% and 96.92% and 105.3%.
Turning to `CCN1CCC(CNC(=O)Nc2cc(C)on2)C1` (configuration not stated), the “Percent Effect” value is 13.21%.
On the same count and under the same terms, the figure for `O=C(O)c1cccc(S(=O)(=O)N2CCOc3ccccc32)c1` is 8.824%; for `CCCOc1cccc(OCc2ccon2)c1` it is -14.79%; for `Cn1ccnc1C(=O)N1CCC2(CCN2Cc2ccc(F)cc2)C1.O=C(O)C(F)(F)F` (configuration not stated) it is -1.35%.
Still for that read-out and setting: the figure for `Cc1cc(C2CCN(C(=O)c3cnn(C)c3)CC2)ccn1` is 2.879%; for `O=C(CN1CCCC1c1noc(C2CC2)n1)NCCc1ccsc1` (configuration not stated) it is 13.6%.
For the compound `Cc1cc(C)n(C2CCN(Cc3nc4ccccc4n3C)CC2)n1`, the “Percent Effect” value is given as 1.623%.
The same measure, in the same setting: the figure for `CNC(=O)c1ccc(C2CN(C(=O)COC)CCO2)nc1` (configuration not stated) is -16.96%; for `Cc1cc(C)n(CC2CCCCN2CC(=O)NC2CCOCC2)n1` (configuration not stated) it is 14.15%.
The same measure, in the same setting: the figure for `COc1cc(NC(=O)c2ccc(F)cc2Cl)c(C(=O)N(C)C)cc1OC` is -12.25%; for `CC(C)c1cc(C(=O)NCCn2nc3ccccn3c2=O)n[nH]1` it is -7.561%.
On the same count and under the same terms, to `Cc1ccc(CC(=O)N2CCN(c3nccs3)CC2)s1` belongs 2.447%; to `O=C1NCC2=C1C(c1ccc(O)cc1)Nc1ccccc1N2` (configuration not stated), -23.23%; to `CSc1ccc(OCCN2CCNC(=O)CC2)cc1`, -10.56%.
In the case of `CCC1CN(C(=O)c2cccnc2O)CCC(=O)N1Cc1ccccc1` (configuration not stated), under “10 mM as filed; unlikely as a test dose”, the “Percent Effect” value was -11.65% and -22.98%.
On the same count and under the same terms, to `CC(C)(C)n1ncc2c(=O)n(CC(=O)NCc3ccccc3Cl)cnc21` belongs 89.9% and 78.88%.
On to `COc1ccccc1C1(C(=O)NCCN2CCCCC2)CCOCC1`, for which the “Percent Effect” value is 7.717%.
On the same count and under the same terms, to `Cn1nc(CNC(=O)c2ccc(OC(F)(F)F)cc2)c2c1CCOC2` belongs -1.164%.
For the compound `CSc1ccc(-c2nc(CN3CCC(NC(C)=O)CC3)c(C)o2)cc1`, for the setting “10 mM as filed; unlikely as a test dose”, the “Percent Effect” value is 0.03712% and -0.9585% and 6.229%.
Regarding `CCn1c(C)cc(C(=O)N2CCc3nnc(N)cc3C2)c1C`, the “Percent Effect” value (10 mM as filed; unlikely as a test dose) was -3.903% and -4.783% and -13.87%.
With `Cc1cc(Cc2cccc(C(F)(F)F)c2)cc(C2CCCNC2)n1` (configuration not stated), the “Percent Effect” value is 4.537%.
Same read-out and setting: the figure for `CC(C)CC(=O)N1CCC(Nc2nc(O)cc(-c3ccsc3)n2)CC1` is 14.33%.
On the same count and under the same terms, the figure for `Cc1occc1C(=O)N1CCCN(Cc2nccn2C(C)C)CC1` is 16.64%.
As to `CN1CCN(C2CCN(c3cnc4ccccc4n3)CC2)C1=O`, where the note is “10 mM as filed; unlikely as a test dose”, the “Percent Effect” value is 71.66% and 96.44% and 85%.
Consider `Cc1cccc(Nc2nccnc2C2CCCN(CC(=O)N(C)C)C2)n1` (configuration not stated), for which the “Percent Effect” value stood at 4.997%.
As for `Cc1ccnc(NC(=O)c2ccc(C)o2)c1`, the “Percent Effect” value (10 mM as filed; unlikely as a test dose) is -40.27% and -55.88%.
With `Cc1nc(-c2ccncc2)ncc1C(C)NC(=O)CN1CCCC1=O` (configuration not stated), the “Percent Effect” value came out at -5.692%.
As for `CCC(=O)N1CC[C@H](O)[C@@H]1Cc1ccccc1`, the “Percent Effect” value was -1.986%.
Take `Cn1cnc(-c2nc(C(=O)NC3CC3)c3ccccn23)c1`: the “Percent Effect” value was 10.82%.
The same measure, in the same setting: to `Cc1csc2c(N3CCC(NCCCC4CCOC4)CC3)ncnc12` (configuration not stated) belongs 2.368%; to `O=C(C1CCOCC1)N1CCc2ncc(CN3CCCCC3)n2CC1`, -3.866%; to `Cc1cc(C(=O)N2CC[C@H]3C[C@H](c4ccncn4)O[C@@H]3C2)c(C)[nH]1`, -3.163%.
For `CN(C)C(=O)NCC1CC2(CO1)CN(c1nncs1)C2` (configuration not stated), the “Percent Effect” value is on record as 9.107%.
With `Cc1cc(CN2CCN(C(=O)NCc3csc(C)n3)CC2)on1`, the “Percent Effect” value was -16.07%.
On the same count and under the same terms, the figure for `O=C1CCCN1Cc1nnc2n1CCN(Cc1ccco1)C2` is 15.42%.
In the case of `CN(CC(=O)NCC(F)(F)F)Cc1nc2c(s1)CCCC2`, the “Percent Effect” value (10 mM as filed; unlikely as a test dose) is 29.9% and 31.57%.
Turning to `Cn1cc(CCC(=O)NS(=O)(=O)N2CCCc3ccccc32)cn1`, the “Percent Effect” value (10 mM as filed; unlikely as a test dose) is 95.69% and 93.95% and 93.94%.
On the same count and under the same terms, to `Cc1cnn(CC2CCCN2Cc2nc(N)c3ccccc3n2)c1` (configuration not stated) belongs 22.63% and 18.94% and 34.15%.
Take `Cc1nn(C)cc1C(=O)N1CCC(C(=O)c2nc3ccccc3s2)CC1`: the “Percent Effect” value was 4.427%.
Still for that read-out and setting: the figure for `CCn1cc(NC(=O)NCCc2ccc3c(c2)OCCO3)cn1` is -0.8103%.
Same read-out and setting: the figure for `O=C(c1cnccn1)N1CCN(Cc2csc(-c3ccccc3)n2)CC1` is 9.607%; for `c1csc(-c2nc(CN3CCOC(Cn4cccn4)C3)cs2)c1` (configuration not stated) it is 3.015%.
